This is an account of results in PubChem BioAssay (Tox21).

The target in assay [1] is Progesterone receptor (Homo sapiens) (UniProt P06401). The assay can be described thus: qHTS assay to identify small molecule agonists of the progesterone receptor (PR) signaling pathway (AID 1346784; calls by dose curve; also: nearly all actives have a fitted effect of over 30% in size). Put shortly:
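Agonist qHTS: compounds pinned onto 3,000 PR-UAS-bla HEK 293T cells per well in charcoal-stripped serum medium, 16hr at 37C, then beta-lactamase activity measured by LiveBLAzer FRET fluorescence after 2 hours at room temperature.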

A short description of assay [2]: qHTS assay to identify small molecule antagonists of the progesterone receptor (PR) signaling pathway - cell viability counter screen (AID 1346798). Also: series mostly up to about 92 µM; nearly all actives have a fitted effect of over 50% in size. Summed up:
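Cytotoxicity read as CellTiter-Glo luminescence (30 min, room temperature) in the same wells as the beta-lactamase readout. HEK293T PR-UAS-bla cells in charcoal-stripped 2% FBS received compound and R5020, then 16 h at 37C, 5% CO2.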

Assay [3] in a line: qHTS assay to identify small molecule agonists of the progesterone receptor (PR) signaling pathway - cell viability counter screen (AID 1346799; calls by dose curve; also: nearly all actives have a fitted effect of over 45% in size). Put shortly: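 Cytotoxicity measured by CellTiter-Glo luminescence (30 min, RT) in the same wells as the PR beta-lactamase agonist read. Those HEK293T cells had 16 h compound treatment at 37 C in 2% charcoal-stripped FBS medium.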
For orientation: Quantitative high-throughput screening tests each substance at several concentrations.

Assay [4] in a line: qHTS assay to identify small molecule antagonists of the TGF-beta/Smad signaling pathway - cell viability counter screen (AID 1346824). Also: nearly all actives have a fitted effect of over 50% in size. Put shortly: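 SBE-bla HEK 293T cells, incubated overnight, then compound plus 0.25 ng/mL TGF-beta1 (stock added) for 5 hr at 37 C. Viability was read in the same wells by CellTiter-Glo luminescence after 30 min at room temperature.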
A short description of assay [5]: qHTS assay to identify small molecule agonists of the TGF-beta/Smad signaling pathway - cell viability counter screen (AID 1346829). Also: top concentration of the series differs between compounds; nearly all actives have a fitted effect of over 45% in size. Summed up: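 After overnight seating at 37 C and 5% CO2, reporter cells got compounds for 5 hr and FRET substrate for 2 hr; cell viability then came from CellTiter-Glo luminescence.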
The nature of assay [6]: qHTS assay to identify small molecule agonists of the TGF-beta/Smad signaling pathway (AID 1346859; active = well fitted activation curve with a large enough effect in the signal ratio in the repeat runs, not every such curve was filed as active; the % refers to the signal ratio; also: series mostly up to about 77 µM). Summed up: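 Fluorescence (ex 405 nm; em 460 and 530 nm) was read 2 h after LiveBLAzer FRET substrate at RT. The preceding compound treatment of overnight-plated SBE-bla HEK293T cells lasted 5 h at 37 C.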
Assay [7] concerns the target Thyrotropin-releasing hormone receptor (Homo sapiens) (UniProt P34981). Kind of assay: qHTS assay to identify small molecule antagonists of the thyrotropin-releasing hormone receptor (TRHR) signaling pathway (AID 1346877; active = well fitted inhibition curve with a large enough effect in the repeat runs, not every such curve was filed as active; also: series mostly up to about 51 µM). Put shortly:
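Screening used HEK293 cells engineered with TRHR, with a brief 5 min room-temperature compound exposure preceding addition of TRH to 1 nM. The read-out was kinetic calcium-dye fluorescence, concentration-response from 15 doses in triplicate.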

For assay [8] the target is unchanged. The assay can be described thus: qHTS assay to identify small molecule agonists of the thyrotropin-releasing hormone receptor (TRHR) signaling pathway (AID 1346891; calls by dose curve; also: series mostly up to about 58 µM). Summed up: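 Agonist-mode intracellular calcium readout: kinetic fluorescence over 3 min at 1 s intervals after compound addition to TRHR-HEK293 cells (18 h seeded, 2 h dye-loaded at 37 C). Fifteen concentrations, triplicates.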

Assay [9] in a line: Human pregnane X receptor (PXR) small molecule agonists, qHTS cell viability counter screen (AID 1346977). Also: nearly all actives have a fitted effect of over 50% in size. Summed up: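 Same-well viability read: CellTiter-Fluor added after 23 hr compound exposure, fluorescence measured 1 hr later. Cells were PXR-Luc HepG2 seeded at 2,000/well in 5% charcoal-stripped FBS medium, rested 5 hr before dosing at 37 C.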
A short description of assay [10]: Caspase-3/7 induction in HepG2 cells by small molecules, qHTS assay (AID 1346978). Also: nearly all actives have a fitted effect of over 15% in size. Put shortly:
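Wild-type HepG2 cells, 2,000/well, settled 5 hr at 37 C and 5% CO2, then compound-treated for 17 hr; caspase-3/7 activity read by luminescent Caspase-Glo 3/7 after 30 min at room temperature.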

Assay [11] in a line: Caspase-3/7 induction in CHO-K1 cells by small molecules, qHTS assay (AID 1346980). Also: nearly all actives have a fitted effect of over 15% in size. Put shortly: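 Wild-type CHO-K1 cells exposed to compounds for 17hr at 37 C, 5% CO2. Caspase-3/7 activity then measured by Caspase-Glo 3/7 luminescence after 30min at room temperature.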
A short description of assay [12]: Caspase-3/7 induction in HepG2 cells by small molecules, qHTS cell viability counter screen (AID 1346981). Also: nearly all actives have a fitted effect of over 30% in size. Also: potency is read from the fitted curve at half-maximal effect. Summed up:
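Multiplexed with the caspase-3/7 assay: HepG2 cells, 16 hr compound treatment, CellTiter-Fluor viability detection by fluorescence.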

In assay [13] the target is Nuclear receptor subfamily 1 group I member 2 (Homo sapiens) (UniProt O75469). Kind of assay: Human pregnane X receptor (PXR) small molecule agonists, qHTS assay (AID 1346982). Also: nearly all actives have a fitted effect of over 35% in size. Also: potency is read from the fitted curve at half-maximal effect. Put shortly:
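We seeded PXR-Luc HepG2 cells in assay medium containing 5% charcoal-stripped FBS, added compounds 5 hr later, incubated 24 hr, and read luminescence with ONE-Glo reagent.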

Assay [14] has as its target Cytochrome P450 2D6 (Homo sapiens) (UniProt P10635). The assay can be described thus: Cytochrome P450 Family 2 Subfamily D Member 6 (CYP2D6) small molecule antagonists: luciferase reporter qHTS assay (AID 1671196). Also: nearly all actives have a fitted effect of over 50% in size. Also: potency is read from the fitted curve at half-maximal effect. Summed up: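 Luminescence (RLU), read 20 min after detection reagent, indicated CYP2D6 conversion of proluciferin to luciferin during a 1 h NADPH-dependent reaction at room temperature.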
(A reporter such as luciferase makes a cellular process visible.)

The nature of assay [15]: Caspase-3/7 induction in CHO-K1 cells by small molecules, qHTS cell viability counter screen (AID 1346979). Also: nearly all actives have a fitted effect of over 35% in size. Also: potency is read from the fitted curve at half-maximal effect. Put shortly:
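Cytotoxicity counter screen: CellTiter-Fluor added to compound-treated wild-type CHO-K1 cells at 16 h (37C, 5% CO2), fluorescence measured 1 h later; same wells as caspase-3/7 measurement.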

Assay [16] addresses Cytochrome P450 2C19 (Homo sapiens) (UniProt P33261). Kind of assay: Cytochrome P450 Family 2 Subfamily C Member 19 (CYP2C19) small molecule antagonists: luciferase reporter qHTS assay (AID 1671197). Also: nearly all actives have a fitted effect of over 65% in size. Also: potency is read from the fitted curve at half-maximal effect. Put shortly:
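Inhibition of CYP2C19 was scored from loss of luminescence in a P450-Glo proluciferin substrate assay, NADPH-started and run 1 h at 37C, with ketoconazole as positive control.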

For assay [17], the target named is Nuclear receptor subfamily 1 group I member 2 (Rattus norvegicus) (UniProt Q9R1A7). Kind of assay: Rat pregnane X receptor (rPXR) activation by small molecules, qHTS assay (AID 1346983). Also: nearly all actives have a fitted effect of over 20% in size. As to conditions: rPXR luciferase reporter cells, One-Glo luminescence, 24 h; stronger effect = higher value. Put shortly: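 Cell-based rPXR activation assay: rPXR cells, 2,000 per well, rested 5hr at 37 C, then exposed to compounds in DMSO for 24 hr at 37 C. Luciferase activity read by One-Glo luminescence after 30 min at room temperature.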
Nuclear receptor subfamily 1 group I member 2 (Rattus norvegicus), sequence (Q9R1A7 whole entry, looked up): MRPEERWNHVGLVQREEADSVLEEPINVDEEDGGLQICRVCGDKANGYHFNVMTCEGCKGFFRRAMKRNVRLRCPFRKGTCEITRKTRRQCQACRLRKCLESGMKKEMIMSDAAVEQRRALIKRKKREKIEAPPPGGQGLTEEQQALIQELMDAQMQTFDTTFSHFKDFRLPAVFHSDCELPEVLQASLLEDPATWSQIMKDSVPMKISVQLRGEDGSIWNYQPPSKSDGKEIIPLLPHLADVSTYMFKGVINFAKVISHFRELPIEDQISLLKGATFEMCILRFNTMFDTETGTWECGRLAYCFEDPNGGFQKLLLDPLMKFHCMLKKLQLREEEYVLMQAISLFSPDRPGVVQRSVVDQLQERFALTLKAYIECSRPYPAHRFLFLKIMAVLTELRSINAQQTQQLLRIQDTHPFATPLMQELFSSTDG

Assay [18] concerns the target Progesterone receptor (Homo sapiens) (UniProt P06401). Kind of assay: qHTS assay to identify small molecule antagonists of the progesterone receptor (PR) signaling pathway (AID 1346795; active = well fitted inhibition curve with a large enough effect in the signal ratio in the repeat runs, not every such curve was filed as active; the % refers to the signal ratio). Summed up: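 Antagonist mode with agonist R5020 at 1 nM final and 16 hr incubation at 37C. Reporter was beta-lactamase driven by UAS in HEK293T (PR-UAS-bla), 2% charcoal-stripped serum; signal from LiveBLAzer FRET substrate, 2 hr at room temperature.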

Values joined by “and” are separate entries in the source; they are usually repeats but may differ in a detail not shown here. Equal values may be shown once. Records with an inconclusive call do not appear. Where a structure was tested more than once in an assay, its records may differ in their call. Active and inactive are the calls of the source. Unless noted, calls follow the shape of the dose curve; as a rule, active = well fitted curve in the direction sought with a large enough effect in the repeat runs; inconclusive = weak or mixed curves; inactive = no such curve, though single readings can be large; an effect the other way counts as inactive or inconclusive.
% is scaled to controls: 0 for no effect and ±100 for the full control effect.

Progesterone receptor (Homo sapiens), sequence (P06401 whole entry, looked up): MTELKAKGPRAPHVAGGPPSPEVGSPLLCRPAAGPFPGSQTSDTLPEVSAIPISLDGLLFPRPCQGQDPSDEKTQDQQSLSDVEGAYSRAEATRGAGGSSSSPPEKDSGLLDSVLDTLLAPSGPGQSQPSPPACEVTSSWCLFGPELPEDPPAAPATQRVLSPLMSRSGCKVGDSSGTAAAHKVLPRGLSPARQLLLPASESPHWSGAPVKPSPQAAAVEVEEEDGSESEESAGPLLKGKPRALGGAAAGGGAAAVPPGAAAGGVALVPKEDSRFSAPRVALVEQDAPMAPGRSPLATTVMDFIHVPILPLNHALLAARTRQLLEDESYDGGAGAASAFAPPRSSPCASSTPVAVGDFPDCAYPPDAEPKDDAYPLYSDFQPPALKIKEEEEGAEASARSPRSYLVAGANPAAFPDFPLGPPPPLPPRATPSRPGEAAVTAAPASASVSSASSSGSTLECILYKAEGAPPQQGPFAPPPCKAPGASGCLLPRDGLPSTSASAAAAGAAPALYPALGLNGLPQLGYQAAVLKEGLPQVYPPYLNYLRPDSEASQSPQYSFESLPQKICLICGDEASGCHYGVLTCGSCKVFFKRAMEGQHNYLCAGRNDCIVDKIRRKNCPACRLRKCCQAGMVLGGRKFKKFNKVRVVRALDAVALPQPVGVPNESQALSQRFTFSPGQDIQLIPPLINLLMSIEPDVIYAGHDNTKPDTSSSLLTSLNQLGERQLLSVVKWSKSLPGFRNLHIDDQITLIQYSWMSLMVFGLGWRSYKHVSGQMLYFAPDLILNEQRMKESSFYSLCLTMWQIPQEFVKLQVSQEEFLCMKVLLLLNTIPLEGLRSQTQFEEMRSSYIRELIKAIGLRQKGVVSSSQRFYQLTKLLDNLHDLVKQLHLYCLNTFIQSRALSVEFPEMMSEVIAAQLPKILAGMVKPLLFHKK
Cytochrome P450 2C19 (Homo sapiens), sequence (P33261 whole entry, looked up): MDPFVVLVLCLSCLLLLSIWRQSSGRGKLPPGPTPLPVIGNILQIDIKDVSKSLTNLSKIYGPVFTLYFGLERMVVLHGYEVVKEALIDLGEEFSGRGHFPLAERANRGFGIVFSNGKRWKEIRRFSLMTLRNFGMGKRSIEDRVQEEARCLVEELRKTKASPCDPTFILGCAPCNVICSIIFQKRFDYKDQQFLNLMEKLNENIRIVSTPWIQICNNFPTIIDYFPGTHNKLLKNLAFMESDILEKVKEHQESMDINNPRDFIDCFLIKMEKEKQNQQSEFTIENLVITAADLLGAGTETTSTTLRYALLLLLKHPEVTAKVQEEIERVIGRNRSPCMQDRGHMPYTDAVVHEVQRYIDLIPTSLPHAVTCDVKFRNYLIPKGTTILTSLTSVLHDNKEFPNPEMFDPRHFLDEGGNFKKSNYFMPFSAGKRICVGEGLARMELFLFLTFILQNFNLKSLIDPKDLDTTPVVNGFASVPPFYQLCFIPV
Thyrotropin-releasing hormone receptor (Homo sapiens), sequence (P34981 whole entry, looked up): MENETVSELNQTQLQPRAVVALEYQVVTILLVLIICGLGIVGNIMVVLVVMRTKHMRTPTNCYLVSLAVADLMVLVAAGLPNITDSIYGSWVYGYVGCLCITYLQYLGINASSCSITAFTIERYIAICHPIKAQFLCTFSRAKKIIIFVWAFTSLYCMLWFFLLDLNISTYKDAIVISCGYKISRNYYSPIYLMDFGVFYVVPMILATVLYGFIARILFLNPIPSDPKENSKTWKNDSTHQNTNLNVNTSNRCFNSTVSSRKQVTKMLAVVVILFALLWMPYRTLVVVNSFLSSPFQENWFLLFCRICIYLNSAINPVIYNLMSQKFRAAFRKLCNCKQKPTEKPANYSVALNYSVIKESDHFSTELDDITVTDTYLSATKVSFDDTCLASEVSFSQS
Nuclear receptor subfamily 1 group I member 2 (Homo sapiens), sequence (O75469 whole entry, looked up): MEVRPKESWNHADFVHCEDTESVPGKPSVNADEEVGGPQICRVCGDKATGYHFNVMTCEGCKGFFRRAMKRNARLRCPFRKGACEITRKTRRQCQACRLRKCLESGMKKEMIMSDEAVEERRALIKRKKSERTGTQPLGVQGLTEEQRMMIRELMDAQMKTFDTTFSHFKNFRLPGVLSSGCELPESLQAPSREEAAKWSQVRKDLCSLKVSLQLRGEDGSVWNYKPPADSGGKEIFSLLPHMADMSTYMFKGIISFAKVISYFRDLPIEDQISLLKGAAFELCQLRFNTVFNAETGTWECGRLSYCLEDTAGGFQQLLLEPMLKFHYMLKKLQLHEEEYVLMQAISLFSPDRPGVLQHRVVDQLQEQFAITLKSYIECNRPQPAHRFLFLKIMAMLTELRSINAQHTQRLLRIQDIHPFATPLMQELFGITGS
Cytochrome P450 2D6 (Homo sapiens), sequence (P10635 whole entry, looked up): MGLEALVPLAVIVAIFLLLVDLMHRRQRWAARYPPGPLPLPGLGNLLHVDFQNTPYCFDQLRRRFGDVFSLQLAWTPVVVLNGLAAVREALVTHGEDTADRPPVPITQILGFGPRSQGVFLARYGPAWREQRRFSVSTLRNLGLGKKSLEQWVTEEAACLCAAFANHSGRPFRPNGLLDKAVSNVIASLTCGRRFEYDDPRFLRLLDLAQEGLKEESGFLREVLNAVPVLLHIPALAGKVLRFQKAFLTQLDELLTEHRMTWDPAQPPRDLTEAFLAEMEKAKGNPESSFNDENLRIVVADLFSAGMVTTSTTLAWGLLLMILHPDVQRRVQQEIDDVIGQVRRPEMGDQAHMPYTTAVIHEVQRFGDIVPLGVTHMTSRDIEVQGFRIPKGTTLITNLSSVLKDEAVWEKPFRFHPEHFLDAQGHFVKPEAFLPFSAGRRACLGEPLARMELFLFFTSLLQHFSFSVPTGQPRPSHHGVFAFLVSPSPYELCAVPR

Consider `CC(COCC(C)OC(=O)c1ccccc1)OC(=O)c1ccccc1` (stereo not given), for which the Potency entry in [1], in assay [2], in [3], in [4], in assay [5] and in [6] was “inactive” each time. Moreover, the Potency result in assay [7], in assay [9], in assay [10], in [11], in assay [12] and in [13] was “inactive” throughout. Further, the Potency result in assay [14] is “inactive”. In assay [8], the outcome was inactive.
For the compound `O=C(c1ccccc1)c1ccc(O)c(O)c1O`, the Potency result in assay [1], in assay [2], in assay [3], in [4], in [5] and in [6] was “inactive” each time. The Potency result in assay [7], in assay [10] and in [11] was “inactive” each time. In assay [8], the result was inactive. For the same compound, the Potency in assay [15] was 69.1 µM (active) and 61.1 µM (active); in assay [12], 61.6 µM (active); in assay [13] it was 54.9 µM (active); in assay [14], 63.8 µM (active); in assay [16], 80.4 µM (active) and 63.3 µM (active).
Regarding `N[C@@H](Cc1cc(I)c(Oc2ccc(O)c(I)c2)c(I)c1)C(=O)O`, the Potency result in assay [1], in [2], in [3], in assay [4], in assay [5] and in assay [6] was “inactive” in each case. Moreover, the Potency result in assay [9], in assay [10], in assay [15], in assay [12] and in assay [14] was “inactive” in each case. In addition, the Potency entry in assay [13] was “inactive and 63.7 µM (active)”; in [16] it was “inactive and 74 µM (active)”. In addition, in [17], the max activation is -2.4% (inactive).
For `CC[N+](CC)(CC(=O)Nc1c(C)cccc1C)Cc1ccccc1`, the Potency result in assay [1], in assay [18], in assay [2], in assay [3], in [4] and in [5] was “inactive” throughout. Besides, the Potency entry in [6], in assay [9], in assay [10], in [15], in [11] and in assay [12] was “inactive” each time. In addition, the Potency in assay [14] was 11.2 nM (active) and inactive; in [16] it was 39.9 µM (active) and inactive.
On to `CCc1cccc(CC)c1N`, for which the Potency result in assay [1], in assay [18], in assay [2], in assay [3], in assay [4] and in [5] was “inactive” throughout. Moreover, the Potency entry in assay [6], in assay [9], in [10], in assay [11], in [12] and in [13] was “inactive” in each case. In addition, the Potency result in [14] is “inactive”.
For the compound `CC(C)=CCC/C(C)=C/C=O`, the Potency entry in [1], in [18], in assay [2], in [3], in assay [4] and in [5] was “inactive” throughout. Also, the Potency entry in assay [6], in assay [9], in assay [10], in assay [15], in [11] and in assay [12] was “inactive” each time. Moreover, the Potency result in assay [13], in assay [14] and in assay [16] was “inactive” each time.
